Data taken from PubChem BioAssay (Tox21).
“And” between values parts separate entries of the source, which are not always exact repeats. Equal values may be shown once. Results filed as inconclusive are left out. The source made the active and inactive calls. Calls follow the shape of the dose curve; as a rule, active = well fitted curve in the direction sought with a large enough effect in the repeat runs; inconclusive = weak or mixed curves; inactive = no such curve, though single readings can be large; an effect the other way counts as inactive or inconclusive.

What was measured:
[1] = qHTS RealTime-Glo MT Cell Viability Assay in HEK293 cells - 16 hour (AID 1224872); also: nearly all actives have a fitted effect of over 50% in size; also: potency is read from the fitted curve at half-maximal effect; as to activity change, negative = cytotoxicity: top concentration of the series differs between compounds
How it was run: (§1)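 Quantitative high-throughput screen of the Tox21 10K library in HEK293: cells and RealTime-Glo reagents plated together, compound added at 5 h, luminescence monitored through 40 h at 37 C.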

[2] = qHTS RealTime-Glo MT Cell Viability Assay in HepG2 cells - 8 hour (AID 1224873); also: nearly all actives have a fitted effect of over 55% in size; also: potency is read from the fitted curve at half-maximal effect
How it was run: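 Real-time viability: cells seeded at 600 per well together with NanoLuc and cell-permeant prosubstrate, compounds added after 5 h incubation. Luminescence tracked at 0, 8, 16, 24, 32 and 40 h of exposure.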

[3] = qHTS RealTime-Glo MT Cell Viability Assay in HEK293 cells - 40 hour (AID 1224874); settings: RealTime-Glo luminescence; max response: stronger effect = lower value; also: nearly all actives have a fitted effect of over 50% in size; also: potency is read from the fitted curve at half-maximal effect
How it was run: (§2)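 Real-time viability in HEK293: signal arises when living cells convert a prosubstrate for NanoLuc in the medium, so luminescence tracks viable cell number. Compound (23 nL, DMSO) added 5 h post-seeding; kinetic reads at 0–40 h, 37 C.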

[4] = A CellTox Green Cytotoxicity Assay to monitor cytotoxicity in HEK293 cells - 24 hour (AID 1224875); also: nearly all actives have a fitted effect of over 45% in size; also: potency is read from the fitted curve at half-maximal effect; as to activity change: series mostly up to about 77 µM
How it was run: (§3)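 Cells (HEK293, 600/well) and dye reagent are dispensed together. After 5 h at 37 C, 23 nL compound is pinned in. Plates stay at 37 C for 40 h with fluorescence read at 0h, 8h, 16h, 24h, 32h and 40h.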

[5] = A CellTox Green Cytotoxicity Assay to monitor cytotoxicity in HepG2 cells - 16 hour (AID 1224876); also: nearly all actives have a fitted effect of over 45% in size; also: potency is read from the fitted curve at half-maximal effect
How it was run: (§4)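 Cells and non-lytic dye reagent are dispensed together (600 HepG2 cells/well) and incubated 5 h before DMSO compound transfer. Kinetic fluorescence is then recorded in the same wells during 40 h at 37 C.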

[6] = qHTS RealTime-Glo MT Cell Viability Assay in HepG2 cells - 32 hour (AID 1224877); also: nearly all actives have a fitted effect of over 55% in size; also: potency is read from the fitted curve at half-maximal effect
How it was run: (§5)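 Compound treatment began 5 h after plating HepG2 cells (600/well) with NanoLuc luciferase and prosubstrate. Plates stayed at 37 C for 40 h; luminescence was captured at six time points, 0 h through 40 h.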

[7] = A CellTox Green Cytotoxicity Assay to monitor cytotoxicity in HepG2 cells - 24 hour (AID 1224878); also: nearly all actives have a fitted effect of over 45% in size; also: potency is read from the fitted curve at half-maximal effect
How it was run: as §4

[8] = A CellTox Green Cytotoxicity Assay to monitor cytotoxicity in HepG2 cells - 40 hour (AID 1224879); also: nearly all actives have a fitted effect of over 40% in size; also: potency is read from the fitted curve at half-maximal effect
How it was run: as §4

[9] = A CellTox Green Cytotoxicity Assay to monitor cytotoxicity in HEK293 cells - 32 hour (AID 1224881); also: nearly all actives have a fitted effect of over 40% in size; also: potency is read from the fitted curve at half-maximal effect
How it was run: as §3

[10] = A CellTox Green Cytotoxicity Assay to monitor cytotoxicity in HepG2 cells - 0 hour (AID 1224882); also: nearly all actives have a fitted effect of over 35% in size
How it was run: as §4

[11] = A CellTox Green Cytotoxicity Assay to monitor cytotoxicity in HepG2 cells - 32 hour (AID 1224883); also: nearly all actives have a fitted effect of over 50% in size; also: potency is read from the fitted curve at half-maximal effect
How it was run: as §4

[12] = A CellTox Green Cytotoxicity Assay to monitor cytotoxicity in HEK293 cells - 8 hour (AID 1224884); also: nearly all actives have a fitted effect of over 35% in size
How it was run: as §3

[13] = qHTS RealTime-Glo MT Cell Viability Assay in HEK293 cells - 24 hour (AID 1224886); also: nearly all actives have a fitted effect of over 50% in size; also: potency is read from the fitted curve at half-maximal effect; as to activity change, negative = cytotoxicity: top concentration of the series differs between compounds
How it was run: as §1

[14] = qHTS RealTime-Glo MT Cell Viability Assay in HEK293 cells - 8 hour (AID 1224887); also: nearly all actives have a fitted effect of over 50% in size; also: potency is read from the fitted curve at half-maximal effect; as to activity change, negative = cytotoxicity: top concentration of the series differs between compounds
How it was run: as §2

[15] = A CellTox Green Cytotoxicity Assay to monitor cytotoxicity in HEK293 cells - 16 hour (AID 1224888); also: nearly all actives have a fitted effect of over 35% in size; also: potency is read from the fitted curve at half-maximal effect
How it was run: as §3

[16] = qHTS RealTime-Glo MT Cell Viability Assay in HepG2 cells - 16 hour (AID 1224885); also: nearly all actives have a fitted effect of over 50% in size; also: potency is read from the fitted curve at half-maximal effect
How it was run: as §5

[17] = A CellTox Green Cytotoxicity Assay to monitor cytotoxicity in HepG2 cells - 8 hour (AID 1224890); also: nearly all actives have a fitted effect of over 45% in size
How it was run: as §4

[18] = qHTS RealTime-Glo MT Cell Viability Assay in HEK293 cells - 0 hour (AID 1224880)
How it was run: as §2

[19] = qHTS RealTime-Glo MT Cell Viability Assay in HepG2 cells - 0 hour (AID 1224889); also: nearly all actives have a fitted effect of over 50% in size
How it was run: as §5

[20] = qHTS assay to identify small molecule antagonists of the estrogen receptor alpha (ER-alpha) signaling pathway using the BG1 cell line in the presence of 0.1 nM 17-beta-estradiol - cell viability counter screen (AID 1259241); also: nearly all actives have a fitted effect of over 40% in size
How it was run: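 Cytotoxicity counter-screen: live-cell protease activity measured by fluorescence (30 min reagent step) in the same wells. Cells were VM7Luc4E2 with endogenous ER-alpha and ERE-driven luciferase, treated 22 hr at 37C alongside 0.1 nM 17beta-estradiol final.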
% is scaled to controls: 0 for no effect and ±100 for the full control effect.

CN1CCC[C@@H]1CCO[C@](C)(c1ccccc1)c1ccc(Cl)cc1
active: Potency [1] 19 µM | Potency [3] 16.9 µM | Potency [4] 26.8 µM | Potency [5] 21.3 µM | Potency [6] 23.9 µM | Potency [7] 21.3 µM | Potency [8] 21.3 µM | Potency [9] 26.8 µM | Potency [11] 21.3 µM | Potency [13] 10.7 µM | Potency [15] 23.9 µM
inactive: Potency [2] | Potency [10] | Potency [12] | Potency [14]

Nc1nc(N)nc(-c2cc(Cl)ccc2Cl)n1
inactive: Potency [1] | Potency [2] | max response [3] 3.58% | Potency [4] | Potency [5] | Potency [6] | Potency [7] | Potency [8] | Potency [9] | Potency [10] | Potency [11] | Potency [12] | Potency [16] | Potency [13] | Potency [14] | Potency [17]

c1ccsc1
inactive: Potency [1] | Potency [2] | max response [3] -2.24% | Potency [4] | Potency [5] | Potency [6] | Potency [7] | Potency [8] | Potency [18] | Potency [10] | Potency [11] | Potency [12] | Potency [16] | Potency [14] | Potency [15] | Potency [19] | Potency [17]

O=C1c2ccccc2C(=O)N1SC1CCCCC1
inactive: Potency [18] | Potency [10] | Potency [12] | Potency [19]
active: Potency [1] 34.6 µM and 38.9 µM | Potency [2] 38.9 µM | Potency [3] 21.9 µM and 38.9 µM | Potency [4] 13.8 µM and 34.7 µM | Potency [5] 43.6 µM | Potency [7] 21.9 µM | Potency [8] 24.5 µM | Potency [9] 12.3 µM and 24.5 µM | Potency [11] 24.5 µM | Potency [16] 38.9 µM | Potency [14] 38.9 µM | Potency [15] 43.6 µM

COc1cc2nc(N3CCN(C(=O)c4ccco4)CC3)nc(N)c2cc1OC
active: Potency [7] 7.37 µM | Potency [8] 10.4 µM | Potency [11] 10.4 µM
inactive: activity change, negative = cytotoxicity [1] -20% [at 15.8 µM] | viability change, negative = cytotoxic [2] -0.626% [at 15.8 µM] | max response [3] -18.8% | activity change [4] 21% [at 15.8 µM, stronger effect = higher value] | cytotoxicity increase [5] 29.2% [at 15.8 µM] | activity change, negative = cytotoxicity [18] 4.25% [at 15.8 µM] | cytotoxicity increase [9] 43.4% [at 15.8 µM] | cytotoxicity increase [12] -2.23% [at 15.8 µM] | activity change, negative = cytotoxic [16] -15.2% [at 15.8 µM] | activity change, negative = cytotoxicity [13] -15.4% [at 15.8 µM] | activity change, negative = cytotoxicity [14] -21.9% [at 15.8 µM] | activity change [15] 1.13% [at 15.8 µM, stronger effect = higher value] | activity change, negative = cytotoxicity [19] 8.34% [at 15.8 µM] | activity change, negative = cytotoxicity [20] 2.36% [at 19 µM]

CC(C)CCCCCOC(=O)CCS
inactive: Potency [1] | Potency [2] | max response [3] 0.648% | Potency [4] | Potency [5] | Potency [6] | Potency [7] | Potency [8] | Potency [18] | Potency [10] | Potency [11] | Potency [12] | Potency [16] | Potency [13] | Potency [14] | Potency [15] | Potency [19] | Potency [17] | Potency [20]
